Drawing on PubChem BioAssay, this text covers fold change permeability for 15 molecules.

Molecules are shown by their SMILES. A number with no mark means an inactive call. The source made the active and inactive calls. Rule as the data show it: active = fold change permeability below about 0.7 or above about 1.3; inactive = in between.

The nature of the test: modulators of brain endothelial barrier permeability, primary screen, cell-based, FITC-avidin fluorescence, HTS (AID 1963498). Also: test concentration not given here. The conditions noted are these: actives lie on both sides.
In the case of `CCCCCCCCCCCCCCCCCCOC[C@H](COP(=O)([O-])OCC[N+](C)(C)C)OC`, the fold change permeability is 1.5 (active).

Turning to `NC(=O)c1ccc(OCCCN2C[C@H]3CCC[C@H]3C2)cc1`, the fold change permeability is 0.8.

With `CN(C)CC/C=C1\c2ccccc2COc2ccccc21`, the fold change permeability was 1.4 (active).

For `C[C@H]1O[C@@H](n2cc(F)c(=O)[nH]c2=O)[C@H](O)[C@@H]1O`, the fold change permeability was 0.8.

For `CN1CCN(C(c2ccccc2)c2ccc(Cl)cc2)CC1` (stereo not given), the fold change permeability was 1.7 (active).

Regarding `CC(=O)O[C@H]1C[C@@]2(C)[C@@H](C[C@@H](O)[C@H]3[C@@]4(C)CC[C@@H](O)[C@@H](C)[C@@H]4CC[C@@]32C)/C1=C(\CCC=C(C)C)C(=O)O`, the fold change permeability was 1.

In the case of `CNCCC(Oc1ccccc1C)c1ccccc1` (stereo not given), the fold change permeability is 0.7 (active).

For `NC[C@@H]1O[C@H](C23CC4CC(CC(C4)C2)C3)Cc2c1ccc(O)c2O`, the fold change permeability is 1.1.

As to `Nc1c(C(=O)Nc2c(F)cc(F)cc2Br)sc2nc3c(cc12)CCC3`, the fold change permeability is 0.9.

As to `NC[C@@H]1O[C@H](c2ccccc2)Cc2c1ccc(O)c2O`, the fold change permeability is 1.3 (active).

Turning to `COC(=O)Nc1nc2ccc(C(=O)c3cccs3)cc2[nH]1`, the fold change permeability was 1.4 (active).

Regarding `C[C@]12CCC(=O)C=C1C=C[C@@H]1[C@@H]2CC[C@@]2(C)[C@H]1CC[C@@]21CCC(=O)O1`, the fold change permeability was 1.1.

As to `COC(=O)C1=C(C)NC(C)=C([N+](=O)[O-])C1c1ccccc1C(F)(F)F` (stereo not given), the fold change permeability was 1.1.

On to `N#CC(C#N)=C(N)/C(C#N)=C/c1ccc(O)cc1`, for which the fold change permeability is 0.7 (active).

With `CC(=O)Oc1cc(C(F)(F)F)ccc1C(=O)O`, the fold change permeability is 0.8.
